# About 8,800 targets were measured; listed, in parts, are those with a hit and a random draw of the rest. About 0.5% of all pairs of compound and target were hits. Values without a mark were called inactive.
# Legend:
# Test in all cases: log2 fold change, soluble protein after heating vs DMSO (PISA); higher = thermal stabilisation; K562 lysate, 10 uM; active = over 0.2 and 3.5 SD of the protein, either way, in both replicates (recomputed)
# ibrutinib = compound: C=CC(=O)N1CCC[C@@H](n2nc(-c3ccc(Oc4ccccc4)cc3)c3c(N)ncnc32)C1 [ibrutinib]
# How it was run: (§1)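 Log-two fold change in thermal stability relative to solvent controls is reported from duplicates. For each sample, crude K562 extract from dounce-homogenised pellets in PBS pH 7.4 with 1 mM MgCl2, at 1 mg/mL protein, was treated with 10 μM compound for 30 min. Aliquots heated for 3 min across 48°C-58°C were pooled, brought to 0.5% NP-40 at 4°C and cleared at 21,000xg for 90 min. The supernatant was quantified by TMTpro 16plex LC-MS/MS with channel sums equalised.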
# [1] = compound: CC(=O)c1cnc2ccc(-c3cc(Cl)c(O)c(Cl)c3)nc2c1N[C@H]1CC[C@H](CN(C)C)CC1
# How it was run: as §1
# ralimetinib = compound: CC(C)(C)Cn1c(N)nc2ccc(-c3[nH]c(C(C)(C)C)nc3-c3ccc(F)cc3)nc21 [ralimetinib]
# How it was run: as §1
# [2] = compound: CC(C)(O)CC(=O)NCCn1ccc2ncnc(Nc3ccc(Oc4cccc(C(F)(F)F)c4)c(Cl)c3)c21
# How it was run: as §1
# [3] = compound: CC(C)C1=C2N=C(C=C(N2N=C1)NCC3=CC=CC=C3)NCCCCCCN
# How it was run: as §1
# [4] = compound: CC1=C(C(CC(=O)N1)C2=CC=C(C=C2)C(F)(F)F)C(=O)NC3=C(C=C4C(=C3)C=NN4)F
# How it was run: as §1
# [5] = compound: CC1=C(C2=C(C=C1)C(=O)C3=CC=CC=C3N2CCCN)C
# How it was run: as §1
# [6] = compound: CC1=C(C=C(C=C1)NC(=O)C2=CC(=CC=C2)C(C)(C)C#N)NC3=CC4=C(C=C3)N=CN(C4=O)C
# How it was run: as §1
# [7] = compound: CC1=C(C=C(C=C1)NC(=O)C2=CC(=CC=C2)N(C)C)NC(=O)C3=CC=C(C=C3)O
# How it was run: as §1
# [8] = compound: CC1=CC=C(C=C1)SC2=C3C=C(SC3=CN=C2)C(=O)N
# How it was run: as §1
# vemurafenib = compound: CCCS(=O)(=O)Nc1ccc(F)c(C(=O)c2c[nH]c3ncc(-c4ccc(Cl)cc4)cc23)c1F [vemurafenib]
# How it was run: as §1
# [9] = compound: CCCS(=O)(=O)Nc1ccc(F)c(C(=O)c2c[nH]c3ncc(Cl)cc23)c1F
# How it was run: as §1
# barasertib = compound: CCN(CCCOc1ccc2c(Nc3cc(CC(=O)Nc4cccc(F)c4)[nH]n3)ncnc2c1)CCOP(=O)(O)O [barasertib]
# How it was run: as §1
# [10] = compound: CC[C@@H]1C(=O)N(C)c2cnc(Nc3ccc(C(=O)NC4CCN(C)CC4)cc3OC)nc2N1C1CCCC1
# How it was run: as §1
# volasertib = compound: CC[C@@H]1C(=O)N(C)c2cnc(Nc3ccc(C(=O)N[C@H]4CC[C@H](N5CCN(CC6CC6)CC5)CC4)cc3OC)nc2N1C(C)C [volasertib]
# How it was run: as §1
# [11] = compound: CCn1c(C(=O)N(C2CC2)C2CC2)cc2c3c(ncn3C)c(Nc3cc(C)n(C)n3)nc21
# How it was run: as §1
# [12] = compound: CCn1cc(-c2ccnc3[nH]c(-c4cccc(CN(C)C)c4)cc23)c(-c2ccc(NC(=O)N(C)C)cc2)n1
# How it was run: as §1
# [13] = compound: CN1CCC(CNc2ccc3ncc(-c4cccc(OC(F)(F)F)c4)n3n2)CC1
# How it was run: as §1
# saracatinib = compound: CN1CCN(CCOc2cc(OC3CCOCC3)c3c(Nc4c(Cl)ccc5c4OCO5)ncnc3c2)CC1 [saracatinib]
# How it was run: as §1
# sotrastaurin = compound: CN1CCN(c2nc(C3=C(c4c[nH]c5ccccc45)C(=O)NC3=O)c3ccccc3n2)CC1 [sotrastaurin]
# How it was run: as §1
# UniProt Q9UFN0, sequence (Q9UFN0 whole entry, looked up): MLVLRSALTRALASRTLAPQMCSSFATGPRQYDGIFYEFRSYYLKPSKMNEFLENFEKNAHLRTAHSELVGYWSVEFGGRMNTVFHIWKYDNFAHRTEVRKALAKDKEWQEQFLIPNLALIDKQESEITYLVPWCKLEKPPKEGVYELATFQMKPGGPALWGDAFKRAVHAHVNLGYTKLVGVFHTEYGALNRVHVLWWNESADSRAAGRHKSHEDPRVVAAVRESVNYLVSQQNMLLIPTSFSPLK
# UniProt Q15003, sequence (Q15003 whole entry, looked up): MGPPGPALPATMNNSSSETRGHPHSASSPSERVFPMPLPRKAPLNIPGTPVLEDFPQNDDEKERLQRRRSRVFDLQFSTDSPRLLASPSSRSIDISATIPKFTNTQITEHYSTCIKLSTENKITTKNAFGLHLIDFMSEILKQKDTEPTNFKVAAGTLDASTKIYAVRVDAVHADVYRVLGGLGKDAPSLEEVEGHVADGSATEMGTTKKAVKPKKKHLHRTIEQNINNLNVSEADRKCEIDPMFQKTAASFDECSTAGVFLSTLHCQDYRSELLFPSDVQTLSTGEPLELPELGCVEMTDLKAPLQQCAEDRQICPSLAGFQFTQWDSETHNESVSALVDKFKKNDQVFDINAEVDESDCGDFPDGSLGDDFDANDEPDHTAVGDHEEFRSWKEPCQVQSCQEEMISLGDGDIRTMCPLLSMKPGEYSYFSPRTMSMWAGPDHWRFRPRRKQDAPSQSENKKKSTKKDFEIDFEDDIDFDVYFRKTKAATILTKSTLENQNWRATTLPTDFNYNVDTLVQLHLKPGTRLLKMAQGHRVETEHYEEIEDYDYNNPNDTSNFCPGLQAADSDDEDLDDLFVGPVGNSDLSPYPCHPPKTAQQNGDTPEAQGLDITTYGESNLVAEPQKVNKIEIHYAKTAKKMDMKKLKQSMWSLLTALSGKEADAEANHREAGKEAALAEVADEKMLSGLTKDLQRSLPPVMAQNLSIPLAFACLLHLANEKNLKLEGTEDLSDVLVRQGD
# UniProt P40261, sequence (P40261 whole entry, looked up): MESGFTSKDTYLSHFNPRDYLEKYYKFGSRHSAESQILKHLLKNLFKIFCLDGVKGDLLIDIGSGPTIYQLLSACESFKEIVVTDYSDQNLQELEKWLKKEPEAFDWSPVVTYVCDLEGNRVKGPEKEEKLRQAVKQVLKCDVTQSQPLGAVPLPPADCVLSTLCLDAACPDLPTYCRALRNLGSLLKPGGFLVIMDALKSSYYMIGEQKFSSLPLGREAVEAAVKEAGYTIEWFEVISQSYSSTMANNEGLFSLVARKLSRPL
# UniProt Q13423, sequence (Q13423 whole entry, looked up): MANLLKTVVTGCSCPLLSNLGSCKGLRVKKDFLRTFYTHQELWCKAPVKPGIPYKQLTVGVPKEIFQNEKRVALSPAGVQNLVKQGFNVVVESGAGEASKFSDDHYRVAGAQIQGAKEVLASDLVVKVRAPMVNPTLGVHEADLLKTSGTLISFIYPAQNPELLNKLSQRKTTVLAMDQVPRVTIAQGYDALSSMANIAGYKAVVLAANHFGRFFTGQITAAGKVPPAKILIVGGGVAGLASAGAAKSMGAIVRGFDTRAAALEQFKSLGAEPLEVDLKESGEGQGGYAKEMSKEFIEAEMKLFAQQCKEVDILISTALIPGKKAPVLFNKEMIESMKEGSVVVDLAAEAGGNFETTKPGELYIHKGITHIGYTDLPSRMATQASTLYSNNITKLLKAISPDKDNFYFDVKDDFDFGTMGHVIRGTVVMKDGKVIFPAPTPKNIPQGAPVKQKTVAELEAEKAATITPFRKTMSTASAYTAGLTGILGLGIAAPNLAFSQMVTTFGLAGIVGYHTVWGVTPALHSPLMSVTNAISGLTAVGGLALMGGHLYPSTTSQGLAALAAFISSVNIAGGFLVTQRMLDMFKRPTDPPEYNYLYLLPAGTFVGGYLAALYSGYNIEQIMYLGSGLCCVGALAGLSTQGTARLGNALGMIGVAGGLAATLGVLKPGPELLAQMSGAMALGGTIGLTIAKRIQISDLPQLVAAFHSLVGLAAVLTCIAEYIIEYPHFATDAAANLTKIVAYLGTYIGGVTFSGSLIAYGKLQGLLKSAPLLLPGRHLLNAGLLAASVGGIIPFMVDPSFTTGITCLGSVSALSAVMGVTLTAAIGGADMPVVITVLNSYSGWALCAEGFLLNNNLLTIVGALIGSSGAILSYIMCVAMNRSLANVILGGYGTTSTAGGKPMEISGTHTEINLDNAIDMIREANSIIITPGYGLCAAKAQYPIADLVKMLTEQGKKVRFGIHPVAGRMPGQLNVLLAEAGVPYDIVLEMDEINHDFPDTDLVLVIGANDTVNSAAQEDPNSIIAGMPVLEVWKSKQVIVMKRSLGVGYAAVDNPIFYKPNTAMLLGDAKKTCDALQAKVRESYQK
# UniProt Q86W56, sequence (Q86W56 whole entry, looked up): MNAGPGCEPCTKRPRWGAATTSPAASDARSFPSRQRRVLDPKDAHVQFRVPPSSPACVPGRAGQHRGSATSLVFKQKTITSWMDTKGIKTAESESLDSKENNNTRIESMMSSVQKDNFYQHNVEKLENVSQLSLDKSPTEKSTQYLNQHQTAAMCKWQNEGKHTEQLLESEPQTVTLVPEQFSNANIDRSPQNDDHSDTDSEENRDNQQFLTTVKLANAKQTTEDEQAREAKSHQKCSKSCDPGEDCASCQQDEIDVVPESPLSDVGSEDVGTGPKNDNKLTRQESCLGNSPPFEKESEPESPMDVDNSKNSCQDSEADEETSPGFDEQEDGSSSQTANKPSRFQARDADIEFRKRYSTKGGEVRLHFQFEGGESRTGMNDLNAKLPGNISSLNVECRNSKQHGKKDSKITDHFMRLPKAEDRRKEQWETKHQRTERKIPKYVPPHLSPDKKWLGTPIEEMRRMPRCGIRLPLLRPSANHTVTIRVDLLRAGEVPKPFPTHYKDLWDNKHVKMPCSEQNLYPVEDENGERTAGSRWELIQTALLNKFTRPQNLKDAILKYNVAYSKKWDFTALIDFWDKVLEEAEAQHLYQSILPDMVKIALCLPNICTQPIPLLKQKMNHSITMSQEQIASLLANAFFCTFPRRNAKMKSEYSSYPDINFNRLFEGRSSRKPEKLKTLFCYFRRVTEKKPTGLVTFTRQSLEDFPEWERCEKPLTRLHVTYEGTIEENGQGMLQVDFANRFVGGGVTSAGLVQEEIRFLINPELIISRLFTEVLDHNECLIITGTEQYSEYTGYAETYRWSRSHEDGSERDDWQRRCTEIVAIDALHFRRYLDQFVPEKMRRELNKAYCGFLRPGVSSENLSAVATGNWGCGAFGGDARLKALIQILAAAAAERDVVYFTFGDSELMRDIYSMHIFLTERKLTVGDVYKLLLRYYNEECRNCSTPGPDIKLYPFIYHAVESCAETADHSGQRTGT
# UniProt Q8IXH7, sequence (Q8IXH7 whole entry, looked up): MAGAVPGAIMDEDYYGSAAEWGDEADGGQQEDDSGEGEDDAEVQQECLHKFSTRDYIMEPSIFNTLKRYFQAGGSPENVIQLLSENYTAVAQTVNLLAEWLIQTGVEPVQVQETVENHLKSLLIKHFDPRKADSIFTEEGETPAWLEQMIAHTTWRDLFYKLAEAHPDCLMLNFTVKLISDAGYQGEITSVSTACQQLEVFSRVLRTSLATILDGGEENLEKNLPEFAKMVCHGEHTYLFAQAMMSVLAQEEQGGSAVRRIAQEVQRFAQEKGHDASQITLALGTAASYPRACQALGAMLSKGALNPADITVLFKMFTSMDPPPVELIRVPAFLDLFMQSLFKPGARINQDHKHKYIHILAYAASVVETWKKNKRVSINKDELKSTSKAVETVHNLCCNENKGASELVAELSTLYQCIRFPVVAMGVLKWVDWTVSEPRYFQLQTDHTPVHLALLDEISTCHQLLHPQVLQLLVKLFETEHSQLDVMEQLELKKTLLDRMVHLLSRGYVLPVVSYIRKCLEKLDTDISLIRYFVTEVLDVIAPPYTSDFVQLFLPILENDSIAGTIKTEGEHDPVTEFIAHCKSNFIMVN
# UniProt P20585, sequence (P20585 whole entry, looked up): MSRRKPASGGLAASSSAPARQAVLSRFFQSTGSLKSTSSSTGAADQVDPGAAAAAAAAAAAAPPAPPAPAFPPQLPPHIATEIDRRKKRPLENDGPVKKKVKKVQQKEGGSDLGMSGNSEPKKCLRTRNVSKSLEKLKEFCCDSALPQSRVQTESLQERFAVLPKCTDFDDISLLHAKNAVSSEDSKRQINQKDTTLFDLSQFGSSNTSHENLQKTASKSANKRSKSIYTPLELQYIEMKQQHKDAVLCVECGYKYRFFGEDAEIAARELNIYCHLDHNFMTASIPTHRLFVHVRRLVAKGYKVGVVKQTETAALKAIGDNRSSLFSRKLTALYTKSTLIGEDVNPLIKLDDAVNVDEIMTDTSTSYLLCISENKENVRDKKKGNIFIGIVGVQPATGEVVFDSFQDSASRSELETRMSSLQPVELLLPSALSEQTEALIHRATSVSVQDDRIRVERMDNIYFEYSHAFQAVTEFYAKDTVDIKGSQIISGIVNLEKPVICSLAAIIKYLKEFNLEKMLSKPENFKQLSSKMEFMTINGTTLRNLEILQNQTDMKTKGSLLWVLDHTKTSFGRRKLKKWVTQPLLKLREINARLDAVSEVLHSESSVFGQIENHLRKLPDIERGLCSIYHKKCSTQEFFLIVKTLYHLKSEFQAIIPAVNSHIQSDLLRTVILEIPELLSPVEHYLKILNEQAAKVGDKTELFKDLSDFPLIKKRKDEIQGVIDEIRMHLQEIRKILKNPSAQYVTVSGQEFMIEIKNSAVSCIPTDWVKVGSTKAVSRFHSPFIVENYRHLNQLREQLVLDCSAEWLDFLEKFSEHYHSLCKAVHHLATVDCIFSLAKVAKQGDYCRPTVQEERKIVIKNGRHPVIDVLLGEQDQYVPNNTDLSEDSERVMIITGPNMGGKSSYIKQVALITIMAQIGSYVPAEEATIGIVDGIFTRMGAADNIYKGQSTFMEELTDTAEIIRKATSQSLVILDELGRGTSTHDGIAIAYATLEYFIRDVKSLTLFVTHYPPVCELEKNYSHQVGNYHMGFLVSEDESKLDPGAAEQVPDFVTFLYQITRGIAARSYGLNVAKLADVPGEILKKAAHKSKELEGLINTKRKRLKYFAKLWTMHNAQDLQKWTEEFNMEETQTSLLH
Target,log2 fold change (ibrutinib),log2 fold change [1],log2 fold change (ralimetinib),log2 fold change [2],log2 fold change [3],log2 fold change [4],log2 fold change [5],log2 fold change [6],log2 fold change [7],log2 fold change [8],log2 fold change (vemurafenib),log2 fold change [9],log2 fold change (barasertib),log2 fold change [10],log2 fold change (volasertib),log2 fold change [11],log2 fold change [12],log2 fold change [13],log2 fold change (saracatinib),log2 fold change (sotrastaurin)
MSH6 (UniProt P52701),0.001,0.022,0.024,0.003,0.027,-0.01,-0.01,-0.002,0.057,0.003,0.024,0.028,0.021,-0.109,-0.061,0.044,-0.035,-0.041,-0.003,0.047
NCK1 (UniProt P16333),0.025,-0.029,0.003,0.01,-0.016,0.028,0.002,-0.005,0.029,0,0.049,0.003,-0.008,0.068,-0.011,-0.025,0.067,-0.05,0.015,0.014
NELFCD (UniProt Q8IXH7),0.039,0.013,0.019,-0.043,0.009,0.007,0.013,0.011,0.049,-0.02,0.014,0.037,0.047,0.006,-0.032,0.02,0.089,-0.049,-0.005,0.012
NEDD8 (UniProt Q15843),0.059,-0.013,-0.001,0,0.011,-0.01,0.005,0.077,0.025,-0.029,0.063,0.019,0.113,-0.003,0.045,0.041,0.025,-0.107,0.02,0
PARG (UniProt Q86W56),0.013,0.01,0.017,-0.011,-0.025,-0.017,-0.028,0.021,0.061,0.005,0.028,0.033,0.008,-0.027,-0.018,-0.015,0.065,-0.032,0.006,0.02
NCAPH (UniProt Q15003),0.006,0.016,-0.002,-0.031,-0.013,0.003,-0.001,-0.003,0.012,0.011,-0.015,0.001,0.012,-0.046,-0.044,0.027,-0.057,-0.035,-0.016,0.015
NIPSNAP3A (UniProt Q9UFN0),-0.013,-0.014,-0.016,-0.049,0.029,0.023,-0.021,0.004,0.022,-0.056,-0.005,0.018,-0.04,0.043,0.019,-0.024,0.324,-0.213,-0.002,0.021
ORC2 (UniProt Q13416),0.012,-0.011,0.044,0.032,-0.014,0.016,-0.089,-0.005,-0.014,0.021,0.048,0.007,0.003,-0.077,-0.048,0.002,-0.002,-0.085,0.007,0.049
OTUD7B (UniProt Q6GQQ9),-0.008,0.004,0.026,0.005,-0.034,-0.011,-0.019,0.239 (active),0,0.047,0.033,0.011,0.116,-0.029,-0.049,0.018,0.017,-0.042,0.015,-0.011
MSH3 (UniProt P20585),0,-0.017,0.024,-0.037,-0.039,0.023,-0.025,-0.018,-0.007,-0.005,-0.004,0.048,-0.001,0.036,-0.031,-0.034,-0.025,0.031,0.038,0.039
NNMT (UniProt P40261),-0.026,-0.037,0.011,-0.019,-0.05,-0.053,0.026,0.06,0.016,-0.034,0.024,-0.036,-0.059,0.008,0.056,0.015,-0.062,0.03,-0.043,0.021
NLRP2 (UniProt Q9NX02),-0.007,-0.007,0.036,0.021,-0.008,0.007,0.009,0.003,0.021,0.021,-0.011,-0.003,-0.04,-0.048,-0.067,0.041,0.031,-0.05,-0.012,-0.017
NIT2 (UniProt Q9NQR4),0.026,0.014,-0.038,-0.041,0.014,0.017,0.014,0.017,0.019,0,-0.003,0.005,-0.008,0.005,-0.004,-0.004,0.02,-0.013,-0.008,-0.012
NNT (UniProt Q13423),0.012,-0.016,-0.095,-0.01,-0.05,-0.011,-0.019,-0.007,0.01,-0.009,0.012,-0.015,0.013,0.022,0.031,-0.004,0.041,-0.004,-0.025,-0.024
NPLOC4 isoform 2 (UniProt Q8TAT6),-0.016,-0.015,-0.01,-0.003,0.027,-0.005,-0.009,0.062,0.018,-0.015,-0.011,0.025,-0.019,0.025,-0.011,-0.016,-0.066,0.007,0.004,-0.005
ORC5 (UniProt O43913),0.05,0,0.047,-0.001,0.022,-0.027,-0.008,0.012,0.053,-0.007,-0.059,-0.001,-0.052,-0.156,-0.023,0.013,-0.038,0.01,-0.001,0.024

# From the supplement of paper PMC10849652
